Measured values as given in PubChem BioAssay (NCI).
Compounds without any hit were thinned out: in the full panel of roughly 79,000, 15% have a hit. A number with no mark means an inactive call. Active and inactive are the calls of the source. Rule as the data show it: active = growth inhibition above about 70%; inactive = the rest. Residues, ends and D or L forms follow the SMILES beside them. *: point of attachment. Fmoc = O=C(OCC1c2ccccc2-c2ccccc21)*; Boc = CC(C)(C)OC(=O)*

Test: NCI Yeast Anticancer Drug Screen. Data for the rad50 strain (AID 155);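 also: 0% = growth of vehicle-only cultures of the same strain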
Details: S. cerevisiae rad50 strain growth inhibition; at 3.7 µM; hits give high values
Method in brief: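 Compounds were tested on a yeast strain with an engineered DNA damage repair alteration; the reported value is growth inhibition normalised to vehicle treatment.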
For `CC(C)C(=O)CC(Sc1ccc(N)cc1)c1ccccc1` (configuration not stated), the growth inhibition was 1%.
`CC(C)OP(=O)(OC(C)C)/C(Cl)=N/Nc1ccc([N+](=O)[O-])cc1` gave a growth inhibition of -21%.
For `O=[N+]([O-])c1cc(Cl)ccc1S(=O)(=O)c1ccc(Cl)cc1[N+](=O)[O-]`, the growth inhibition was -21%.
With `CCCCCCNCCCNc1c2cc(OC)ccc2nc2cccc([N+](=O)[O-])c12` the growth inhibition was 15%.
`N#CCC(=O)N/N=C(\c1ccccc1)C(c1ccccc1)C1(O)C(=O)Nc2c(Cl)ccc(Cl)c21` (configuration not stated) gave a growth inhibition of 0%.
In the case of `CN(C)CCNCCCNc1c2ccccc2nc2cccc([N+](=O)[O-])c12`, the growth inhibition is reported as 39%.
`CCC[CH2][Ge]([CH2]CCC)([CH2]CCC)[O]C(=O)C(O)c1ccccc1` (configuration not stated) gave a growth inhibition of 9%.
`COc1ccc(-c2cc(-c3cc(C)cc(Cl)c3O)nc3[nH]c(=S)[nH]c(=S)c23)cc1` gave a growth inhibition of 5%.
`O=[N+]([O-])c1ccc(/C=C\c2ccc3c(c2)OCO3)c([N+](=O)[O-])c1` gave a growth inhibition of 15%.
`O=C1c2ccccc2N2OC3(N4CCCC4)CCCCC3C12c1ccccc1` (configuration not stated) showed a growth inhibition of -5%.
`CC(C)OC(=O)NNc1cc(Cl)ccc1Cl` showed a growth inhibition of 22%.
In the case of `Cc1oc2ccccc2c(=O)c1Cn1nnc2ccccc21`, the growth inhibition is reported as -1%.
`CC1(C)OC(=O)C(=Cc2ccc([N+](=O)[O-])s2)C(=O)O1` gave a growth inhibition of -7%.
For `CCN(CC)CCCNc1ccc([N+](=O)[O-])c2nc3ccc(OC)cc3c(NCCCN(CC)CC)c12`, the growth inhibition was -1%.
For `COc1cccc(/C=C2\S/C(=N/Nc3nc(-c4ccc([N+](=O)[O-])cc4)cs3)NC2=O)c1O`, the growth inhibition was 11%.
In the case of `OC(Cc1cccc2ccccc12)CN1CCC(c2ccccc2)CC1` (configuration not stated), the growth inhibition is reported as 53%.
`C1=CCN([B-](c2ccccc2)[C+]2CCCCC2)C=C1` showed a growth inhibition of -49%.
In the case of `O=[N+]([O-])c1cc[n+]([O-])c(Cl)c1`, the growth inhibition is reported as 9%.
`CCCNC(=O)OCc1c(COC(=O)NCCC)c(-c2ccc(Cl)c(Cl)c2)n2c1CCC2` gave a growth inhibition of -43%.
With `CC1(C)CC(=O)C(C(=O)Nc2cccs2)=C(O)C1` the growth inhibition was 16%.
With `O=C(NO)c1coc2ccccc2c1=O` the growth inhibition was -5%.
Work on `COc1ccc(C(C)c2cc3c(cc2OCC(C)=O)OCO3)cc1` (configuration not stated) yielded a growth inhibition of 45%.
With `CCS(=O)(=O)Nc1ccc(Nc2c3ccccc3nc3ccccc23)c(OC)c1` the growth inhibition was 79% (active).
Work on `O=S(=O)(c1ccccc1)N1CN2CN(C1)CN(S(=O)(=O)c1ccccc1)C2` yielded a growth inhibition of -7%.
In the case of `CC1=NN(C(=O)c2ccccc2O)C(=O)/C1=C/c1ccco1`, the growth inhibition is reported as 17%.
`O=C1C=C(Br)C(=O)c2ccccc21` showed a growth inhibition of 46%.
With `C[N+](C)([O-])CCCNc1c2ccccc2nc2cccc([N+](=O)[O-])c12` the growth inhibition was 68%.
With `Cc1cccc2c(NCCCN(C)C)c3c([N+](=O)[O-])ccc(C)c3nc12` the growth inhibition was 79% (active).
With `OC1(c2ccccc2)C2CC=CC2C1(c1ccccc1)c1ccccc1` (configuration not stated) the growth inhibition was 6%.
With `C[n+]1c(-c2ccc(/C=N/NC(=O)c3ccc(C(=O)N/N=C/c4ccc(-c5cn6ccccc6[n+]5C)cc4)cc3)cc2)cn2ccccc21` the growth inhibition was 10%.
`CCN(CC)CCC(=O)Nc1ccc2sc3ccccc3c(=O)c2n1` showed a growth inhibition of 53%.
For `O=[N+]([O-])c1ccc2nc(=S)[nH]n2c1`, the growth inhibition was -1%.
Molecule `O=C(c1ccccc1)[C@H]1Nc2ccc(Cl)cc2[C@H]2OCCC[C@@H]12` has a growth inhibition of -2%.
For `COc1cc([N+](=O)[O-])c2ncccc2c1Br`, the growth inhibition was 12%.
`O=S(=O)(c1cccc(C(F)(F)F)c1)N1c2ccccc2-n2cccc2C1c1cccnc1` (configuration not stated) showed a growth inhibition of 5%.
Molecule `CC(C)(C)OC(=O)NCCCCC(NC(=O)C(Cc1c[nH]c2ccccc12)NC(=O)OCC1c2ccccc2-c2ccccc21)C(=O)O` (configuration not stated) (Fmoc-Trp-Lys(Boc)-OH; configuration not given here) has a growth inhibition of -1%.

Same assay, conditions: S. cerevisiae rad50 strain growth inhibition; at 5.0 µM (retest, dose inferred, filed as 0.5); hits give high values
For `CC(C)C(=O)CC(Sc1ccc(N)cc1)c1ccccc1` (configuration not stated), the growth inhibition was -22%.
In the case of `CC(C)OP(=O)(OC(C)C)/C(Cl)=N/Nc1ccc([N+](=O)[O-])cc1`, the growth inhibition is reported as 19%.
For `O=[N+]([O-])c1cc(Cl)ccc1S(=O)(=O)c1ccc(Cl)cc1[N+](=O)[O-]`, the growth inhibition was 14%.
Molecule `CCCCCCNCCCNc1c2cc(OC)ccc2nc2cccc([N+](=O)[O-])c12` has a growth inhibition of 35%.
With `N#CCC(=O)N/N=C(\c1ccccc1)C(c1ccccc1)C1(O)C(=O)Nc2c(Cl)ccc(Cl)c21` (configuration not stated) the growth inhibition was 7%.
In the case of `CN(C)CCNCCCNc1c2ccccc2nc2cccc([N+](=O)[O-])c12`, the growth inhibition is reported as 17%.
In the case of `CCC[CH2][Ge]([CH2]CCC)([CH2]CCC)[O]C(=O)C(O)c1ccccc1` (configuration not stated), the growth inhibition is reported as 95% (active).
`COc1ccc(-c2cc(-c3cc(C)cc(Cl)c3O)nc3[nH]c(=S)[nH]c(=S)c23)cc1` gave a growth inhibition of -32%.
Molecule `O=[N+]([O-])c1ccc(/C=C\c2ccc3c(c2)OCO3)c([N+](=O)[O-])c1` has a growth inhibition of 33%.
For `O=C1c2ccccc2N2OC3(N4CCCC4)CCCCC3C12c1ccccc1` (configuration not stated), the growth inhibition was -35%.
For `CC(C)OC(=O)NNc1cc(Cl)ccc1Cl`, the growth inhibition was 19%.
Work on `Cc1oc2ccccc2c(=O)c1Cn1nnc2ccccc21` yielded a growth inhibition of -20%.
With `CC1(C)OC(=O)C(=Cc2ccc([N+](=O)[O-])s2)C(=O)O1` the growth inhibition was 28%.
Work on `CCN(CC)CCCNc1ccc([N+](=O)[O-])c2nc3ccc(OC)cc3c(NCCCN(CC)CC)c12` yielded a growth inhibition of 23%.
With `COc1cccc(/C=C2\S/C(=N/Nc3nc(-c4ccc([N+](=O)[O-])cc4)cs3)NC2=O)c1O` the growth inhibition was -1%.
In the case of `OC(Cc1cccc2ccccc12)CN1CCC(c2ccccc2)CC1` (configuration not stated), the growth inhibition is reported as 55%.
For `C1=CCN([B-](c2ccccc2)[C+]2CCCCC2)C=C1`, the growth inhibition was -2%.
With `O=[N+]([O-])c1cc[n+]([O-])c(Cl)c1` the growth inhibition was 9%.
Work on `CCCNC(=O)OCc1c(COC(=O)NCCC)c(-c2ccc(Cl)c(Cl)c2)n2c1CCC2` yielded a growth inhibition of 21%.
Work on `CC1(C)CC(=O)C(C(=O)Nc2cccs2)=C(O)C1` yielded a growth inhibition of 26%.
Work on `O=C(NO)c1coc2ccccc2c1=O` yielded a growth inhibition of -3%.
`COc1ccc(C(C)c2cc3c(cc2OCC(C)=O)OCO3)cc1` (configuration not stated) showed a growth inhibition of 1%.
For `CCS(=O)(=O)Nc1ccc(Nc2c3ccccc3nc3ccccc23)c(OC)c1`, the growth inhibition was 86% (active).
In the case of `O=S(=O)(c1ccccc1)N1CN2CN(C1)CN(S(=O)(=O)c1ccccc1)C2`, the growth inhibition is reported as 24%.
Molecule `CC1=NN(C(=O)c2ccccc2O)C(=O)/C1=C/c1ccco1` has a growth inhibition of 11%.
Molecule `O=C1C=C(Br)C(=O)c2ccccc21` has a growth inhibition of 27%.
With `C[N+](C)([O-])CCCNc1c2ccccc2nc2cccc([N+](=O)[O-])c12` the growth inhibition was 63%.
With `Cc1cccc2c(NCCCN(C)C)c3c([N+](=O)[O-])ccc(C)c3nc12` the growth inhibition was 1%.
Work on `OC1(c2ccccc2)C2CC=CC2C1(c1ccccc1)c1ccccc1` (configuration not stated) yielded a growth inhibition of 12%.
With `C[n+]1c(-c2ccc(/C=N/NC(=O)c3ccc(C(=O)N/N=C/c4ccc(-c5cn6ccccc6[n+]5C)cc4)cc3)cc2)cn2ccccc21` the growth inhibition was 15%.
For `CCN(CC)CCC(=O)Nc1ccc2sc3ccccc3c(=O)c2n1`, the growth inhibition was 6%.
`O=[N+]([O-])c1ccc2nc(=S)[nH]n2c1` gave a growth inhibition of -130%.
With `O=C(c1ccccc1)[C@H]1Nc2ccc(Cl)cc2[C@H]2OCCC[C@@H]12` the growth inhibition was 7%.
`COc1cc([N+](=O)[O-])c2ncccc2c1Br` gave a growth inhibition of 14%.
`O=S(=O)(c1cccc(C(F)(F)F)c1)N1c2ccccc2-n2cccc2C1c1cccnc1` (configuration not stated) gave a growth inhibition of 27%.
`CC(C)(C)OC(=O)NCCCCC(NC(=O)C(Cc1c[nH]c2ccccc12)NC(=O)OCC1c2ccccc2-c2ccccc21)C(=O)O` (configuration not stated) (Fmoc-Trp-Lys(Boc)-OH; configuration not given here) showed a growth inhibition of -19%.
